PubChem BioAssay (Tox21)
Results filed as inconclusive are left out. Active and inactive are the calls of the source. Unless noted, calls follow the shape of the dose curve; as a rule, active = well fitted curve in the direction sought with a large enough effect in the repeat runs; inconclusive = weak or mixed curves; inactive = no such curve, though single readings can be large; an effect the other way counts as inactive or inconclusive.

Tests used:
[1] = qHTS assay to identify small molecule that activate the aryl hydrocarbon receptor (AhR) signaling pathway - cell viability counter screen (AID 743086);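 also: HepG2 liver cells carrying the AhR DRE luciferase reporter; series mostly up to about 70 µM; nearly all actives have a fitted effect of over 45% in size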
Summary of the method: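 Cytotoxicity counter screen: CellTiter-Fluor signal (30 min, 37 C) in 4000 HepG2 cells/well carrying the DRE-luciferase reporter, following 24 h compound exposure at 37 C.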

[2] = target: Peroxisome proliferator-activated receptor gamma (Homo sapiens) (UniProt P37231); assay: qHTS assay to identify small molecule agonists of the peroxisome proliferator-activated receptor gamma (PPARg) signaling pathway (AID 743094; active = well fitted activation curve with a large enough effect in the signal ratio in the repeat runs, not every such curve was filed as active; the % refers to the signal ratio)
Summary of the method: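 GeneBLAzer PPARg UAS-bla HEK293H cells carrying a stably integrated beta-lactamase reporter were pre-incubated 5 h at 37C, then exposed to compounds in DMSO for 17 h at 37C; LiveBLAzer B/G FRET substrate was added for 1 h at room temperature and fluorescence read.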

[3] = qHTS assay to identify small molecule antagonists of the peroxisome proliferator-activated receptor gamma (PPARg) signaling pathway - cell viability counter screen (AID 743194); also: nearly all actives have a fitted effect of over 55% in size
Summary of the method: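 Viability was measured as CellTiter-Glo luminescence in GeneBLAzer PPARg UAS-bla HEK293H cells. These cells had been exposed 17 h at 37 C to compounds together with rosiglitazone at 50 nM final, with the beta-lactamase readout taken in the same wells.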

[4] = qHTS assay for small molecule agonists of the antioxidant response element (ARE) signaling pathway (AID 743202; active = well fitted activation curve with a large enough effect in the signal ratio in the repeat runs, not every such curve was filed as active; the % refers to the signal ratio)
Summary of the method: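 Quantitative high-throughput format in HepG2 cells bearing an integrated ARE-beta-lactamase reporter. Compound exposure lasted 16 h at 37 C, and fluorescence was read 2 h after adding LiveBLAzer B/G substrate at room temperature.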

[5] = qHTS assay for small molecule agonists of the antioxidant response element (ARE) signaling pathway - cell viability counter screen (AID 743203; calls by dose curve; also: nearly all actives have a fitted effect of over 55% in size)
Summary of the method: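 CellSensor ARE-bla HepG2 cells, 2,000 per well, rested 5 hrs at 37C/5% CO2, then exposed to compound in DMSO for 16 hrs; viability read as CellTiter-Glo luminescence after 30 min at room temperature, in the reporter wells.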

[6] = qHTS assay for small molecule activators of the heat shock response signaling pathway - cell viability counter screen (AID 743209); also: nearly all actives have a fitted effect of over 50% in size
Summary of the method: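 CellSensor HSE-bla HeLa cells, plated overnight at 37 C/5% CO2, were exposed to compounds in DMSO for 5 h at 37 C. Viability was then read in the same wells by CellTiter-Glo luminescence after 30 min at room temperature.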

[7] = target: Peroxisome proliferator-activated receptor delta (Homo sapiens) (UniProt Q03181); assay: qHTS assay to identify small molecule agonists of the peroxisome proliferator-activated receptor delta (PPARd) signaling pathway (AID 743212; calls by dose curve)
Summary of the method: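 HEK293H PPARd-bla cells; 5 h preincubation 37 C/5% CO2; compound (DMSO) 37 C; LiveBLAzer B/G FRET substrate 2 h RT; fluorescence intensity.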

[8] = target: Peroxisome proliferator-activated receptor delta (Homo sapiens) (UniProt Q03181); assay: qHTS assay to identify small molecule antagonists of the peroxisome proliferator-activated receptor delta (PPARd) signaling pathway (AID 743215; active = well fitted inhibition curve with a large enough effect in the signal ratio in the repeat runs, not every such curve was filed as active; the % refers to the signal ratio;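 also: cells stimulated with agonist L165041 at 300 nM final during compound exposure; series mostly up to about 62 µM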)
Summary of the method: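 PPARd UAS-bla HEK293H cells were pre-incubated 5 h at 37 C, then given test compounds in DMSO plus agonist L165041 (300 nM final). After 17 h at 37 C, beta-lactamase FRET substrate was added; fluorescence read after 2 h at room temperature.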

[9] = target: Vitamin D3 receptor (Homo sapiens) (UniProt P11473); assay: qHTS assay to identify small molecule agonists of the vitamin D receptor (VDR) signaling pathway (AID 743222; calls by dose curve)
Summary of the method: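 VDR-bla cells were plated 4 h at 37C/5% CO2, then exposed to compounds in DMSO for 16 h. After LiveBLAzer B/G FRET substrate addition and 2 h at room temperature, beta-lactamase reporter fluorescence was read.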

[10] = target: Peroxisome proliferator-activated receptor gamma (Homo sapiens) (UniProt P37231); assay: qHTS assay to identify small molecule antagonists of the peroxisome proliferator-activated receptor gamma (PPARg) signaling pathway (AID 743191; calls by dose curve; also: series mostly up to about 63 µM; nearly all actives have a fitted effect of over 30% in size)
Summary of the method: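 Beta-lactamase reporter under UAS control in HEK293H PPARg-bla cells; compound treatment 17 h at 37C. Read-out: fluorescence intensity after 1 h room-temperature incubation with LiveBLAzer B/G FRET substrate.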

[11] = qHTS assay to identify small molecule agonists of the peroxisome proliferator-activated receptor delta (PPARd) signaling pathway - cell viability counter screen (AID 743211); also: nearly all actives have a fitted effect of over 55% in size
Summary of the method: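 Luminescent ATP viability assay (CellTiter-Glo, 30 min RT) in UAS-bla HEK293H cells carrying the PPAR delta reporter construct, 3000 cells/well, after a 17 h compound treatment at 37 C.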

[12] = qHTS assay to identify small molecule antagonists of the peroxisome proliferator-activated receptor delta (PPARd) signaling pathway - cell viability counter screen (AID 743213); also: nearly all actives have a fitted effect of over 50% in size
Summary of the method: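 Cytotoxicity counter screen: CellTiter-Glo luminescence read 30 min after addition, in the same wells as the reporter assay. There, PPARd UAS-bla HEK293H cells (3000/well) were treated 17 h at 37 C with compound and 300 nM L165041.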

[13] = qHTS assay to identify small molecule agonists of the farnesoid-X-receptor (FXR) signaling pathway - cell viability counter screen (AID 743218); also: nearly all actives have a fitted effect of over 45% in size
Summary of the method: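 FXR-UAS-bla HEK 293T cells, plated 5 h at 37 C, were exposed to compounds for 16 h at 37 C. CellTiter-Glo was then added to the same wells as the bla readout; luminescence read after 30 min at room temperature.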

[14] = qHTS assay to identify small molecule antagonists of the farnesoid-X-receptor (FXR) signaling pathway - cell viability counter screen (AID 743221; active = well fitted cell-killing curve with a large enough effect in the repeat runs, not every such curve was filed as active; also: nearly all actives have a fitted effect of over 50% in size)
Summary of the method: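 In GeneBLAzer FXR-UAS-bla HEK 293T cells stimulated with 50 uM chenodeoxycholic acid (final), compounds acted for 16 h at 37 C. Viability was assessed afterwards by CellTiter-Glo luminescence.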

[15] = qHTS assay to identify small molecule agonists of the vitamin D receptor (VDR) signaling pathway - cell viability counter screen (AID 743224); also: series mostly up to about 63 µM; nearly all actives have a fitted effect of over 50% in size
Summary of the method: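 VDR-bla cells were preincubated 4 h at 37C/5% CO2, then exposed to compounds for 16 h. After the 2 h room-temperature bla FRET read, CellTiter-Glo was added to the same wells and luminescence read after 30 min.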

[16] = target: Aryl hydrocarbon receptor (Homo sapiens) (UniProt P35869); assay: qHTS assay to identify small molecule that activate the aryl hydrocarbon receptor (AhR) signaling pathway (AID 743085);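 also: HG2L7.5c1 human HepG2 liver cells with stably integrated DRE-driven firefly reporter; series mostly up to about 70 µM; nearly all actives have a fitted effect of over 15% in size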
Summary of the method: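 24 h compound exposure, 37C, HepG2-derived HG2L7.5c1 cells with DRE-responsive luciferase. Readouts: fluorescence viability, then luminescence at room temperature after 30 min.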

[17] = qHTS assay for small molecule activators of the heat shock response signaling pathway (AID 743210; active = well fitted activation curve with a large enough effect in the signal ratio in the repeat runs, with a control signal flat, not every such curve was filed as active; the % refers to the signal ratio;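 also: HeLa cells with beta-lactamase reporter driven by heat shock elements; series mostly up to about 63 µM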)
Summary of the method: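 HeLa HSE-bla cells, overnight plating; cpd in DMSO 5 h, 37 C; LiveBLAzer B/G FRET substrate 2.5 h RT; fluorescence intensity read.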

[18] = target: Vitamin D3 receptor (Homo sapiens) (UniProt P11473); assay: qHTS assay to identify small molecule antagonists of the vitamin D receptor (VDR) signaling pathway (AID 743223; active = well fitted inhibition curve with a large enough effect in the signal ratio in the repeat runs, not every such curve was filed as active; the % refers to the signal ratio)
Summary of the method: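 Agonist 1alpha,25-dihydroxyvitamin D3 (3 nM in well) was added with each compound to VDR-bla cells preincubated 4 h. Cells stood 16 h at 37C, then FRET substrate 2 h at room temperature; fluorescence intensity recorded.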

[19] = target: Bile acid receptor (Homo sapiens) (UniProt Q96RI1); assay: qHTS assay to identify small molecule antagonists of the farnesoid-X-receptor (FXR) signaling pathway (AID 743217; active = well fitted inhibition curve with a large enough effect in the signal ratio in the repeat runs, not every such curve was filed as active; the % refers to the signal ratio)
Summary of the method: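 FXR-UAS-bla HEK 293T cells pre-incubated 5 h at 37 °C, then exposed to compounds with chenodeoxycholic acid (50 uM final) for 16 h at 37 °C. Beta-lactamase reporter read by LiveBLAzer B/G FRET substrate fluorescence after 2 h at room temperature.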

[20] = target: Bile acid receptor (Homo sapiens) (UniProt Q96RI1); assay: qHTS assay to identify small molecule agonists of the farnesoid-X-receptor (FXR) signaling pathway (AID 743220; active = well fitted activation curve with a large enough effect in the signal ratio in the repeat runs, not every such curve was filed as active; the % refers to the signal ratio)
Summary of the method: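 Beta-lactamase reporter under UAS control in GeneBLAzer FXR HEK 293T cells (5000/well) measured with LiveBLAzer FRET substrate after 2 h at room temperature. Compound exposure lasted 16 h at 37C.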
% is scaled to controls: 0 for no effect and ±100 for the full control effect.

Chain of Peroxisome proliferator-activated receptor delta (Homo sapiens) (Q03181 whole entry, looked up): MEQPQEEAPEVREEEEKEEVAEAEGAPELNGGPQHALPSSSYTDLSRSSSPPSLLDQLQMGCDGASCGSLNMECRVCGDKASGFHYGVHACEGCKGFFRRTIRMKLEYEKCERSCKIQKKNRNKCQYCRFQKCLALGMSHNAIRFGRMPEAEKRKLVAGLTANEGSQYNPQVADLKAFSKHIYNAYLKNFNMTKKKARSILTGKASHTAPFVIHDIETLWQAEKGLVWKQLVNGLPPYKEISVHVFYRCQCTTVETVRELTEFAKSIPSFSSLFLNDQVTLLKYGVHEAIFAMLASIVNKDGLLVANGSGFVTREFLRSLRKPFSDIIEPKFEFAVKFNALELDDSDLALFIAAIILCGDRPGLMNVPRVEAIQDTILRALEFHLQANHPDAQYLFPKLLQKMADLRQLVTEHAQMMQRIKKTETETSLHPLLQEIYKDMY
Chain of Peroxisome proliferator-activated receptor gamma (Homo sapiens) (P37231 whole entry, looked up): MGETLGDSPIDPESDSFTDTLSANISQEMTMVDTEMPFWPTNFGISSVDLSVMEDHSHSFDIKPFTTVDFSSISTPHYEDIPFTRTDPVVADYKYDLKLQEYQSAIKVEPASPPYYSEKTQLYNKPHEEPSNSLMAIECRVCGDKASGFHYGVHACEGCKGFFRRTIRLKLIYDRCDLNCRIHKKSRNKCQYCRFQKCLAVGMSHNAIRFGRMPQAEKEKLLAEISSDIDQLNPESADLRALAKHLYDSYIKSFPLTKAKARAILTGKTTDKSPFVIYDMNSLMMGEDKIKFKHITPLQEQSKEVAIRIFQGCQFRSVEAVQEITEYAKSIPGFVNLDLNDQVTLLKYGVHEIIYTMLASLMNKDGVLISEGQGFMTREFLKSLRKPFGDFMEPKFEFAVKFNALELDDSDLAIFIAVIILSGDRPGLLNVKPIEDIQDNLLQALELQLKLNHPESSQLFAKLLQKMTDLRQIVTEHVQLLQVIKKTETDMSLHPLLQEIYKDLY
Chain of Vitamin D3 receptor (Homo sapiens) (P11473 whole entry, looked up): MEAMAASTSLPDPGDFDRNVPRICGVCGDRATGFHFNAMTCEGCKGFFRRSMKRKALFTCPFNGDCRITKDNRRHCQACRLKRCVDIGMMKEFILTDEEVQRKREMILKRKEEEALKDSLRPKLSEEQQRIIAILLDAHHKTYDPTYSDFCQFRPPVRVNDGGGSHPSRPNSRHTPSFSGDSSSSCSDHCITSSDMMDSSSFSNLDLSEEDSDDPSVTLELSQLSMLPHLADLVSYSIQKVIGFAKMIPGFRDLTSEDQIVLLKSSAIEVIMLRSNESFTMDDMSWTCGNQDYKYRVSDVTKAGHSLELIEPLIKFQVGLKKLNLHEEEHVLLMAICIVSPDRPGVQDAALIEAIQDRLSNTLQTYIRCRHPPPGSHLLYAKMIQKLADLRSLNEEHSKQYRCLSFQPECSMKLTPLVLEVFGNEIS
Chain of Bile acid receptor (Homo sapiens) (Q96RI1 whole entry, looked up): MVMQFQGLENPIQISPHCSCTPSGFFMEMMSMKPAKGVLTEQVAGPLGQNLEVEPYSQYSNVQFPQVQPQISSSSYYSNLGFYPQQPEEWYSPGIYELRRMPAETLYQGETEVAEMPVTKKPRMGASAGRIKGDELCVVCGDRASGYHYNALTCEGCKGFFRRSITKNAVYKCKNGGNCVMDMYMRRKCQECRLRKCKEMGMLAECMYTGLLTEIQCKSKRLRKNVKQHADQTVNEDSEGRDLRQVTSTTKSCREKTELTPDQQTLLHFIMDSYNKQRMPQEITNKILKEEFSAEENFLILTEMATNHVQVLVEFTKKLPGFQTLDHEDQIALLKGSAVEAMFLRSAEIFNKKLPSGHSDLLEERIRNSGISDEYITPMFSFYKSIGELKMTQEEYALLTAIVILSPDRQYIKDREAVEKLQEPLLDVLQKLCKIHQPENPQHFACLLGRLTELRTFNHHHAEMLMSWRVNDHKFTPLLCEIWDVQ
Chain of Aryl hydrocarbon receptor (Homo sapiens) (P35869 whole entry, looked up): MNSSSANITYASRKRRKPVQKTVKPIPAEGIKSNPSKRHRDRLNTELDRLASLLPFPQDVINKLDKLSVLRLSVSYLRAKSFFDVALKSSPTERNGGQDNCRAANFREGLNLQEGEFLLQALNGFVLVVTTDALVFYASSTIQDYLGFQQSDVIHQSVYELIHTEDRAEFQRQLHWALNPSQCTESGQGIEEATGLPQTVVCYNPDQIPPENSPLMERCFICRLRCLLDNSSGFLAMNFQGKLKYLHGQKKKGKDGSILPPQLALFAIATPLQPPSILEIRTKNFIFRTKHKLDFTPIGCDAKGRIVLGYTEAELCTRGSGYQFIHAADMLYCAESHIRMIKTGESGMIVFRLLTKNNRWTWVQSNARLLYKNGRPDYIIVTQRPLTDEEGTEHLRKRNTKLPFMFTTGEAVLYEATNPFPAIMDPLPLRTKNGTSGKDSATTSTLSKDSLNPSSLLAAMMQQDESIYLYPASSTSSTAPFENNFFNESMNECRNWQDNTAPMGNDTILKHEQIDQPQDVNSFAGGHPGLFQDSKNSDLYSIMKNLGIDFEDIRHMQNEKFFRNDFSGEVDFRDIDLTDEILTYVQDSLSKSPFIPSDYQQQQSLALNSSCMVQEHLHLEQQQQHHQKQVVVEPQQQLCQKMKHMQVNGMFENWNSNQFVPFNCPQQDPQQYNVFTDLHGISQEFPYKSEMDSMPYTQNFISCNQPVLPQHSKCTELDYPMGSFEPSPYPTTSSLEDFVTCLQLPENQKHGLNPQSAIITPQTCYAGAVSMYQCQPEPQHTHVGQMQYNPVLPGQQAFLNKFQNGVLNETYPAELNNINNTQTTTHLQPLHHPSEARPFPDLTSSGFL

CCCCC(CC)CN1C(=O)C2C3C=CC(C3)C2C1=O (stereo unspecified)
inactive: Potency [1] | Potency [2] | Potency [3] | Potency [4] | Potency [5] | Potency [6] | Potency [7] | Potency [8] | Potency [9]

Nc1ccc(S(=O)(=O)Nc2ccccc2)cc1
inactive: Potency [1] | Potency [2] | Potency [10] | Potency [3] | Potency [4] | Potency [5] | Potency [6] | Potency [11] | Potency [7] | Potency [12] | Potency [8] | Potency [13] | Potency [14] | Potency [15]

CCCNCC(O)COc1ccccc1C(=O)CCc1ccccc1 (stereo unspecified)
inactive: Potency [16] | Potency [3] | Potency [5] | Potency [6] | Potency [17] | Potency [14] | Potency [9] | outcome [18]

c1cc(CCCc2ccncc2)ccn1
inactive: Potency [1] | Potency [2] | Potency [3] | Potency [4] | Potency [5] | Potency [6] | Potency [17] | Potency [11] | Potency [7] | Potency [12] | Potency [8] | Potency [13] | Potency [14] | Potency [9] | outcome [18] | Potency [15]

CCCCCCCC/C=C\CCCCCCCC(=O)OCC
inactive: Potency [1] | Potency [2] | Potency [10] | Potency [5] | Potency [6] | Potency [11] | Potency [7] | Potency [13] | Potency [14] | Potency [15]

CCC(CC)Nc1ccc(C)c(C)c1
inactive: Potency [1] | Potency [2] | Potency [10] | Potency [3] | Potency [4] | Potency [5] | Potency [6] | Potency [11] | Potency [12] | Potency [13] | Potency [14]

CC1(c2ccccc2)OC(C(=O)O)=CC1=O (stereo unspecified)
inactive: Potency [1] | Potency [2] | Potency [10] | Potency [3] | Potency [4] | Potency [5] | Potency [6] | Potency [11] | Potency [7] | Potency [12] | Potency [19] | Potency [20] | Potency [9] | outcome [18] | Potency [15]

CC(C)(CO)[N+](=O)[O-]
inactive: Potency [1] | Potency [2] | Potency [10] | Potency [3] | Potency [4] | Potency [5] | Potency [6] | Potency [17] | Potency [12] | Potency [13] | Potency [14] | Potency [9] | Potency [15]

CCCCCCCN
inactive: Potency [1] | Potency [2] | Potency [3] | Potency [4] | Potency [5] | Potency [6] | Potency [11] | Potency [7] | Potency [12] | Potency [20] | Potency [14] | Potency [9] | outcome [18] | Potency [15]

C/C(=C(\CCOP(=O)(O)O)SC(=O)c1ccccc1)N(C=O)Cc1cnc(C)nc1N
inactive: Potency [1] | Potency [2] | ratio activity, negative = inhibition [10] 3.86% [at 5.95 µM] | activity change, negative = cytotoxicity [3] 4.9% [at 5.95 µM] | activation [4] 14.1% [at 8.36 µM] | viability change, negative = cytotoxic [5] 8.52% [at 8.36 µM] | activity change, negative = cytotoxicity [6] -16.4% [at 5.95 µM] | activation [17] 1.29% [at 5.95 µM] | activity change, negative = cytotoxicity [11] 2.72% [at 5.95 µM] | activation [7] -1.46% [at 5.95 µM] | ratio activity, negative = inhibition [8] 6.78% [at 6.26 µM] | viability change, negative = cytotoxic [13] 3.54% [at 5.95 µM] | activity change, negative = cytotoxicity [14] 0.132% [at 5.95 µM] | activation [9] -0.529% [at 6.01 µM] | activity change, negative = inhibition [18] 2.53% [at 6.95 µM] | activity change, negative = cytotoxicity [15] -3.71% [at 5.95 µM]

CCCCCCCCO[C@@H]1O[C@H](CO)[C@@H](O)[C@H](O)[C@H]1O
inactive: Potency [1] | Potency [2] | Potency [10] | Potency [3] | Potency [4] | Potency [5] | Potency [6] | Potency [17] | Potency [11] | Potency [7] | Potency [12] | Potency [19] | Potency [13] | Potency [20] | Potency [14] | Potency [9] | Potency [15]

COC(C)OC
inactive: Potency [1] | Potency [2] | Potency [10] | Potency [3] | Potency [4] | Potency [5] | Potency [6] | Potency [17] | Potency [11] | Potency [7] | Potency [8] | Potency [14] | Potency [9]

CCC(=O)O[C@]1(C(=O)CCl)[C@@H](C)C[C@H]2[C@@H]3CCC4=CC(=O)C=C[C@]4(C)[C@@]3(F)[C@@H](O)C[C@@]21C
inactive: Potency [1] | Potency [2] | Potency [10] | Potency [5] | Potency [6] | Potency [17] | Potency [11] | Potency [13] | Potency [14] | Potency [9] | Potency [15]

CCCCCC[C@@H](O)C/C=C\CCCCCCCC(=O)OC
inactive: Potency [1] | Potency [2] | Potency [3] | Potency [4] | Potency [5] | Potency [6] | Potency [17] | Potency [11] | Potency [12] | Potency [13] | Potency [14] | Potency [9] | Potency [15]

COc1ccnc(CS(=O)c2nc3ccc(OC(F)F)cc3[nH]2)c1OC (stereo unspecified)
inactive: Potency [1] | Potency [2] | Potency [10] | Potency [5] | Potency [6] | Potency [11] | Potency [7] | Potency [12] | Potency [8] | Potency [13] | Potency [14] | Potency [15]

CCCCCCCC#N
inactive: Potency [1] | Potency [2] | Potency [10] | Potency [3] | Potency [4] | Potency [5] | Potency [11] | Potency [7] | Potency [13] | Potency [14] | outcome [18]

C[Si](C)(CCCN)O[Si](C)(C)CCCN
inactive: Potency [1] | Potency [2] | Potency [3] | Potency [5] | Potency [6] | Potency [17] | Potency [11] | Potency [7] | Potency [12] | Potency [8] | Potency [14] | outcome [18] | Potency [15]
